31 compounds from PubChem BioAssay (Tox21) can be followed below.

Records with an inconclusive call do not appear. The source made the active and inactive calls. The call rests on the fitted dose curve; in most records, active means well fitted curve in the direction sought with a large enough effect in the repeat runs; inconclusive means weak or mixed curves; inactive means no such curve, though single readings can be large; an effect the other way counts as inactive or inconclusive.

Test [1] in a line: qHTS assay to identify small molecule antagonists of the glucocorticoid receptor (GR) signaling pathway - cell viability counter screen (AID 720693). Further: nearly all actives have a fitted effect of over 55% in size.
The nature of test [2]: qHTS assay for identifying genotoxic compounds that show differential cytotoxicity against isogenic chicken DT40 cell lines with known DNA damage response pathways - wild type cell line (AID 743012). Further: nearly all actives have a fitted effect of over 60% in size. Further: potency means the concentration at half of the fitted maximal effect. The method, boiled down: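 Wild type DT40, 300 cells/well, ~0.5 h settle at 37 C/5% CO2; compounds in DMSO added by pintool; 40 h at 37 C/5% CO2; CellTiter-Glo, 30 min RT; luminescence.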

A short description of test [3]: qHTS assay for identifying genotoxic compounds that show differential cytotoxicity against isogenic chicken DT40 cell lines with known DNA damage response pathways - Rev3 mutant cell line (AID 743014). Further: nearly all actives have a fitted effect of over 55% in size. Further: potency means the concentration at half of the fitted maximal effect.
Test [4] in a line: qHTS assay for identifying genotoxic compounds that show differential cytotoxicity against isogenic chicken DT40 cell lines with known DNA damage response pathways - Rad54/Ku70 mutant cell line (AID 743015). Further: nearly all actives have a fitted effect of over 60% in size. Further: potency means the concentration at half of the fitted maximal effect.
Test [5] in a line: qHTS assay to identify small molecule antagonists of the androgen receptor (AR) signaling pathway - cell viability counter screen (AID 743033; further: nearly all actives have a fitted effect of over 45% in size).
A short description of test [6]: qHTS assay to identify small molecule antagonists of the androgen receptor (AR) signaling pathway using the MDA cell line - cell viability counter screen (AID 743041; further: nearly all actives have a fitted effect of over 45% in size). The procedure, abridged:
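Same-well cytotoxicity was assessed by CellTiter-Fluor in MDA-kb2 AR-luc cells after 16 h of compound treatment under R1881 agonism.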

With `CC(=O)N[C@@H](Cc1ccc(O)cc1)C(=O)O`, the Potency entry in test [1], in test [2], in test [3], in test [4], in test [5] and in test [6] was “inactive” throughout.
With `CCCc1nc2c(C)cc(-c3nc4ccccc4n3C)cc2n1Cc1ccc(-c2ccccc2C(=O)O)cc1`, the Potency result in test [1], in test [2], in test [3], in test [4], in test [5] and in test [6] was “inactive” in each case.
With `CCCCCCOC(=O)CCCCC`, the Potency entry in test [1], in test [2], in test [3], in test [4], in test [5] and in test [6] was “inactive” in each case.
For `Cc1ccc(NC(=O)N(C)C)cc1NC(=O)N(C)C`, the Potency entry in test [1], in test [2], in test [3], in test [4], in test [5] and in test [6] was “inactive” in each case.
On to `O=C(O)CN1C(=O)c2cccc3cccc(c23)C1=O`, for which the Potency result in test [1], in test [2], in test [3], in test [4], in test [5] and in test [6] was “inactive” throughout.
`CCCCCCCCCCCCCCCCCC(=O)OCC(CC)CCCC` (stereo unspecified): the Potency entry in test [1], in test [2], in test [3], in test [4], in test [5] and in test [6] was “inactive” in each case.
With `O=C1OC[C@H](Cc2cccc(O)c2)[C@H]1Cc1cccc(O)c1`, the Potency entry in test [1], in test [2], in test [3], in test [4], in test [5] and in test [6] was “inactive” each time.
Consider `CC(CN(CCN(CC(C)OCCO)CC(C)OCCO)CC(C)OCCO)OCCO` (stereo unspecified), for which the Potency entry in test [1], in test [5] and in test [6] was “inactive” in each case. The figures for the Potency in test [2], in test [3] and in test [4] were 18.6 µM (active), 10.5 µM (active) and 20.9 µM (active), respectively.
Take `CC(=O)OCC1=C(C(=O)O)N2C(=O)[C@@H](NC(=O)CSc3ccncc3)[C@H]2SC1`: the Potency result in test [1], in test [2], in test [3], in test [4], in test [5] and in test [6] was “inactive” each time.
Consider `Cc1ccc(Cl)cc1N`, for which the Potency result in test [1], in test [2], in test [3], in test [4], in test [5] and in test [6] was “inactive” each time.
Turning to `Cc1ccc2c(c1)CCCN2`, the Potency result in test [1], in test [2], in test [3], in test [4], in test [5] and in test [6] was “inactive” in each case.
Consider `ClC1=C(Cl)C1(Cl)Cl`, for which the Potency entry in test [1], in test [2], in test [3], in test [4], in test [5] and in test [6] was “inactive” throughout.
On to `O=C(O)c1cccc(Oc2ccccc2)c1`, for which the Potency entry in test [1], in test [2], in test [3], in test [4], in test [5] and in test [6] was “inactive” in each case.
On to `O=C(c1ccccc1)C1CCC1`, for which the Potency entry in test [1], in test [2], in test [3], in test [4], in test [5] and in test [6] was “inactive” in each case.
Consider `CC(C)Cc1ccc(CC(=O)O)cc1`, for which the Potency result in test [1], in test [2], in test [3], in test [4], in test [5] and in test [6] was “inactive” each time.
Take `O=[N+]([O-])c1ccc2ncccc2c1`: the Potency entry in test [1], in test [2], in test [3], in test [4], in test [5] and in test [6] was “inactive” throughout.
With `OCC(CO)n1cnc(-c2ccc(F)cc2)c1-c1ccnc(Oc2ccccc2)n1`, the Potency entry in test [1], in test [5] and in test [6] was “inactive” each time. In addition, the Potency in test [2], in test [3] and in test [4] was 68.5 µM (active) in each case.
Regarding `O=c1[nH]c2cc(C(F)(F)F)c(N3CCOCC3)cc2n(CP(=O)(O)O)c1=O`, the Potency entry in test [1], in test [2], in test [3], in test [4], in test [5] and in test [6] was “inactive” in each case.
As to `COc1cc(C(C)=O)ccc1OCCCN1CCC(c2noc3cc(F)ccc23)CC1`, the Potency result in test [1], in test [5] and in test [6] was “inactive” throughout. Also, the Potency in test [2] was 11.9 µM (active); in test [3], 18.8 µM (active); in test [4] it was 16.8 µM (active).
Take `COC(CC(C)CCCC(C)(C)O)OC` (stereo unspecified): the Potency entry in test [1], in test [2], in test [3], in test [4], in test [5] and in test [6] was “inactive” throughout.
In the case of `CC(=O)C(C)=O`, the Potency result in test [1], in test [2], in test [3], in test [4], in test [5] and in test [6] was “inactive” throughout.
For `Cc1ccc(N(CCO)CCO)cc1`, the Potency entry in test [1], in test [2], in test [3], in test [4], in test [5] and in test [6] was “inactive” throughout.
Turning to `N[C@@H](Cc1cc(I)c(O)c(I)c1)C(=O)O`, the Potency entry in test [1], in test [2], in test [3], in test [4], in test [5] and in test [6] was “inactive” in each case.
For the compound `SCCc1cnccn1`, the Potency result in test [1], in test [2], in test [3], in test [4], in test [5] and in test [6] was “inactive” throughout.
In the case of `O=P(O)(O)Oc1ccccc1`, the Potency entry in test [1], in test [2], in test [3], in test [4], in test [5] and in test [6] was “inactive” in each case.
As for `O=C(Nc1ccc(C(=O)O)c(O)c1)c1ccccc1`, the Potency result in test [1], in test [2], in test [3], in test [4], in test [5] and in test [6] was “inactive” each time.
Turning to `O=S(=O)(O)CO`, the Potency entry in test [1], in test [2], in test [3], in test [4], in test [5] and in test [6] was “inactive” each time.
Take `C=CC(=O)O`: the Potency entry in test [1], in test [2], in test [3], in test [4], in test [5] and in test [6] was “inactive” throughout.
With `CN=C(N)NC(=O)Nc1c(C)cccc1C`, the Potency result in test [1], in test [2], in test [3], in test [4], in test [5] and in test [6] was “inactive” in each case.
With `CC(=O)OCCC1CCCCC1`, the Potency entry in test [1], in test [2], in test [3], in test [4], in test [5] and in test [6] was “inactive” in each case.
With `CC1=C2[C@@H]([C@H](C)CC[C@H]2/C=C(\C)C(=O)O)[C@H](O)C1`, the Potency entry in test [1], in test [2], in test [3], in test [4], in test [5] and in test [6] was “inactive” in each case.
